The values below come from PubChem BioAssay (NCI).

Compounds without any hit were thinned out: in the full panel of roughly 83,000, 20% have a hit.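 96-well plates, one dose, 48 hours. Percent growth reported; active if below 10.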 Values without a mark were called inactive. Activity calls are given as the source filed them.

This test concerns MDA-MB-468 breast. Description: NCI-60 one-dose screen, 48 h (100 = growth as untreated, 0 = no growth, -100 = all killed). Particulars: 10 µM unless noted.
For the compound `O=C1c2cccc(NCCN=Cc3cc(O)ccc3O)c2C(=O)c2c(NCCN=Cc3cc(O)ccc3O)cccc21`, the growth is -85.8% (active).
Take `CSc1ccc2c(c1)N(CCC1CCCCN1C)c1ccccc1S2` (stereo not drawn): the growth was -10.2% (active).
With `O=C1C=CN2C(=O)CC=CC2[C@@H]1O` (stereo partly drawn), the growth is 110%.
